# Measured values reported in paper PMC5540273 (PLoS ONE, 2017).
# What was measured:
# Details in all cases: concentration: 1 μM, replicates: in singlicate; n = 1
# MTOR = test system: MTOR
# MUSK = test system: MUSK
# MYLK2 = test system: MYLK2
# MYLK4 = test system: MYLK4
# MYLK = test system: MYLK
# MYO3A = test system: MYO3A
# MYO3B = test system: MYO3B
# NDR1 = test system: T1, NDR1
# T1 construct: gene STK38
# NDR2 = test system: NDR2
# NEK10 = test system: NEK10
# NEK11 = test system: NEK11
# NEK1 = test system: NEK1
# NEK2 = test system: NEK2
# NEK3 = test system: NEK3
# NEK4 = test system: NEK4
# NEK5 = test system: NEK5
# NEK6 = test system: NEK6
# NEK7 = test system: NEK7
# NEK9 = test system: NEK9
# NIK = test system: T2, NIK
# T2 construct: gene MAP3K14
# 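Further: KINOMEscan kinase panel screen.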
SMILES,%Inh (MTOR) [%],%Inh (MUSK) [%],%Inh (MYLK2) [%],%Inh (MYLK4) [%],%Inh (MYLK) [%],%Inh (MYO3A) [%],%Inh (MYO3B) [%],%Inh (NDR1) [%],%Inh (NDR2) [%],%Inh (NEK10) [%],%Inh (NEK11) [%],%Inh (NEK1) [%],%Inh (NEK2) [%],%Inh (NEK3) [%],%Inh (NEK4) [%],%Inh (NEK5) [%],%Inh (NEK6) [%],%Inh (NEK7) [%],%Inh (NEK9) [%],%Inh (NIK) [%]
Cc1cccc(Nc2nc(NCCN)ncc2C(N)=O)c1 [GSK1292139],12,6,5,94.3,8,5,0,21,25,47,3,0,0,31,29,47,0,0,18,0
Cl.O=C(Nc1ccc(Oc2ccc3[nH]c(NC(=O)c4ccco4)nc3c2)cc1)Nc1cc(C(F)(F)F)ccc1F [GW683134],5,98.6,75,3,0,0,9,0,0,0,0,0,2,0,0,0,0,0,79,13
c1ccc(Oc2ccc(Nc3ccnc4cc(-c5ccc(CN6CCCCC6)o5)ccc34)cc2)nc1 [GW567143],2,24,0,0,0,0,14,0,0,1,0,0,0,0,25,0,0,0,2,6
CC(C)(C)c1ccc(C(=O)Nc2cn3cc(-n4ccnc4)ccc3n2)cc1,10,1,18,2,0,0,0,8,7,0,0,0,0,35,0,13,2,0,3,0
COc1ccc(C)c(Nc2ccnc(Nc3ccc(-c4cnc[nH]4)cc3)n2)c1.Cl [GW784041],0,0,7,0,18,11,27,22,0,0,0,0,2,7,0,14,0,4,0,0
Cn1cc(-c2ccc3c(c2)CCN3C(=O)Cc2cc(F)cc(F)c2F)c2c(N)ncnc21 [GSK2634140],15,28,82,0,11,38,1,0,0,10,38,7,84,0,32,8,18,0,8,26
O=C(Nc1c(F)cccc1F)c1cc(C(=O)c2ccccc2F)c[nH]1 [GSK1326180],18,0,4,6,0,0,0,0,2,9,16,0,0,0,0,0,0,0,5,0
Cc1cc(-c2c(-c3ccc(F)cc3)ncn2CCCN2CCOCC2)nc(N)n1 [SB-222517],0,14,1,14,17,17,30,43,14,16,0,33,0,25,0,0,9,0,0,12
COC(=O)Nc1nc2ccc(Oc3ccc(CC(=O)Nc4cc(C(F)(F)F)ccc4F)cc3)cc2[nH]1 [GW680903],26,95.5,0,0,10,12,0,0,0,21,0,0,0,6,14,13,0,0,45,25
Cc1cccc(Nc2nc(N[C@H]3CCCC[C@H]3N)ncc2C(N)=O)c1.Cl [GSK986310],0,27,7,93.8,29,8,0,27,0,71,0,2,15,19,24,13,10,8,25,23
